Measurements: PubChem BioAssay AID1903 (Southern Research Specialized Biocontainment Screening …, 2009)
The whole screen tested about 310,000 compounds, of which about 1,200 (0.39%) were called active. The rule behind the calls is not given here. A selection follows. Entries with a potency or affinity are not part of this list.

Molecular target: Large T antigen (Simian virus 40) (UniProt P03070)
Test: TAg ATPase/helicase activity blockers – biochemical (AID 1903)
Settings: SV40 large T antigen ATPase/helicase inhibition assay; at 20 µM; active compounds read high

Chain of Large T antigen (Simian virus 40) (P03070 whole entry, looked up): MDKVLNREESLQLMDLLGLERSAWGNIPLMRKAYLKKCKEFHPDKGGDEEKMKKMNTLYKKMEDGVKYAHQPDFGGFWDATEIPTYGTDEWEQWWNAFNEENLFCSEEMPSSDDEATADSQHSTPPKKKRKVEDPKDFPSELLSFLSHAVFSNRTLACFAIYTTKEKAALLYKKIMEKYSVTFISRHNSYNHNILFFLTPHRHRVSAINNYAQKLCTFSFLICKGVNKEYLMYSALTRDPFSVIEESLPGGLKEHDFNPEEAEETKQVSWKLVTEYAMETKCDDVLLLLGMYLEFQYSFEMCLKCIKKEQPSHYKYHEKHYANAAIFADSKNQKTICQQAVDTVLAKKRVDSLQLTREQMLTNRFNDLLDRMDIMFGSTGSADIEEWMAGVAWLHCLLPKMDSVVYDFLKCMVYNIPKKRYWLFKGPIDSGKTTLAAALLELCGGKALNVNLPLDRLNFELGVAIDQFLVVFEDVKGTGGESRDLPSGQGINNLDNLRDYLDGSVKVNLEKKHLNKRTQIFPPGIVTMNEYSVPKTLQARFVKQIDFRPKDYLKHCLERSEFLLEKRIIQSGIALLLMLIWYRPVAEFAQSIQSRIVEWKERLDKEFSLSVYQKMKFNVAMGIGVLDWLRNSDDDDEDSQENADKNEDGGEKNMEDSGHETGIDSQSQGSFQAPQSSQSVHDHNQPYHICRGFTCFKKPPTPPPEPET

SMILES	inhibition
O=C(COc1ccc([N+](=O)[O-])cc1)Nc1ccc2c(c1)nc1n2CCOC1	14.9% (inactive)
Cc1ccc(C(=O)CN(Cc2ccccc2)C2=NCCS2)cc1	-1.42% (inactive)
c1ccc2c(c1)C(=Nn1cnnc1)c1ccccc1-2	3.9% (inactive)
C=CCN1C(=O)/C(=N/n2cnnc2)c2ccccc21	25.4% (inactive)
O=C(c1ccco1)N1CCC(c2nc3c(nnn3Cc3ccc(F)cc3)c(=O)[nH]2)CC1	12.3% (inactive)
Cc1ccc(NC(=O)COC(=O)CCC(=O)c2cccs2)cc1S(=O)(=O)N1CCOCC1	14.2% (inactive)
CC12CC3CC(C)(C1)CC(C(O)CN1CCOCC1)(C3)C2 (centres undefined)	3.1% (inactive)
COc1cc(/C=N/N=C(\N)c2nonc2N)cc(OC)c1O	36.3% (inactive)
N/C(=N\N=C\c1cccc(O)c1)c1nonc1N	18.6% (inactive)
COc1ccc(/C=N/N=C(\N)c2nonc2N)cc1OC	22.7% (inactive)
N/C(=N\N=C\c1ccc(O)cc1)c1nonc1N	23.1% (inactive)
CCOC(=O)c1c(NC(=S)N2CCN(C)CC2)sc(C)c1-c1ccccc1	9.17% (inactive)
CCOC(=O)C1=C(O)C(=O)N(c2ccc(S(N)(=O)=O)cc2)C1c1ccc([N+](=O)[O-])cc1 (centres undefined)	5.61% (inactive)
Cc1ccc(NC(=O)Cc2ccsc2)cc1Cl	8.34% (inactive)
C=CCC(C#Cc1ccc(C)cc1)N(CC)CC (centres undefined)	2.04% (inactive)
COCCNC(=O)CN(C(=O)CCC(=O)Nc1ccccn1)c1ccc(F)cc1	2.44% (inactive)
N#Cc1ccccc1-c1ccccc1C(=O)N1CCCCC1	5.76% (inactive)
Cc1cccc(C(=O)Nc2ccc(C(=O)Nc3ccc(O)cc3)cc2)c1	8.66% (inactive)
O=C(Nc1ccc(O)cc1)c1ccc2c(c1)C(=O)N(Cc1ccccc1)C2=O	35.7% (inactive)
O=C(Nc1cccc(O)c1)c1ccc2c(c1)C(=O)N(Cc1ccco1)C2=O	8.23% (inactive)
COc1cc(C(=O)Nc2ccc(C(=O)O)cc2)ccc1OC(C)=O	17.2% (inactive)
COC(=O)c1ccc(NC(=O)c2ccc(OC(C)=O)c(OC)c2)cc1	4.68% (inactive)
CCc1ccc(NC(=O)c2ccc3c(c2)C(=O)N(Cc2ccco2)C3=O)cc1	9.22% (inactive)
Cc1cccc(C(=O)Nc2ccc(NC(=O)c3ccccc3)cc2)c1	2.43% (inactive)

SMILES	inhibition
O=C(Nc1ccccc1O)c1ccc2c(c1)C(=O)N(N1C(=O)c3ccccc3C1=O)C2=O	5.64% (inactive)
CCCOC(=O)c1ccc(NC(=O)CSC2=Nc3ccccc3C3CC=NN23)cc1 (centres undefined)	7.1% (inactive)
CCCCNC(=O)c1cc2c(C)cc(C)cc2[nH]1	4.47% (inactive)
COc1ccc(S(=O)(=O)n2nc(-n3c(C)ccc3C)c3c(F)cccc32)cc1OC	2.54% (inactive)
COc1ccc(S(=O)(=O)N2CCN(c3ccc(C)cc3C)CC2)cc1OC	7.1% (inactive)
CCn1cc(C(=O)N2CCN(c3ccc(OC)cc3)CC2)c(=O)c2cc(S(=O)(=O)N3CCCCC3)ccc21	15.4% (inactive)
CN1CCN(C(=O)C2CCCN(S(=O)(=O)c3ccccc3)C2)CC1 (centres undefined)	7.31% (inactive)
CC1Cc2cc(/C=C3/SC(=S)N(C)C3=O)ccc2O1 (centres undefined)	0.875% (inactive)
O=C(COc1ccc2c3c(c(=O)oc2c1)CCCC3)N1C[C@H]2C[C@@H](C1)c1cccc(=O)n1C2	3.64% (inactive)
N#C/C(=C\c1cccnc1)C(=O)Nc1ccc(Cl)cc1	14.4% (inactive)
CCN(CC)C1CC(=O)N(c2cccc(C)c2)C1=O (centres undefined)	0.27% (inactive)
O=C1CC(N2CCSCC2)C(=O)N1c1cccc(Br)c1 (centres undefined)	10.7% (inactive)
COC(C/C=C\[C@H](O)[C@@H](C)OCc1ccccc1)OC	2.9% (inactive)
CC1(C)Cc2c(c(N3CCOCC3)nc3sc(-c4ccc(C(=O)O)o4)c(N)c23)CO1	21.9% (inactive)
COC(=O)c1ccc(-c2sc3nc(N4CCOCC4)c4c(c3c2N)CC(C)(C)OC4)o1	-1.68% (inactive)
COC(=O)c1ccccc1NS(=O)(=O)c1ccc(Cl)nc1	4.72% (inactive)
N#CC1=C(N)OC2=C(C(=O)CCC2)C1c1cccs1 (centres undefined)	23% (inactive)
O=C(NCC(c1cccnc1)N1CCN(c2ccc(F)cc2)CC1)C1CCCCC1 (centres undefined)	18.4% (inactive)
O=C(NCC(c1cccnc1)N1CCN(c2ccccc2)CC1)C1CCCCC1 (centres undefined)	2.45% (inactive)
CCN(c1ccccc1)c1nc2ccsc2c(=O)s1	3.95% (inactive)
COc1ccc(S(=O)(=O)N2CC=C(C(=O)Nc3ccc(NC(C)=O)cc3)CC2)cc1	8.65% (inactive)
COc1ccc(N(CC(=O)NCCC2=CCCCC2)S(C)(=O)=O)cc1	1.47% (inactive)
NS(=O)(=O)c1ccc(NC(=O)COC(=O)COc2ccccc2)cc1	3.76% (inactive)
CCCc1nnc(NC(=O)C(C)N2C(=O)C3C4C=CC(C4)C3C2=O)s1 (centres undefined)	4.05% (inactive)

SMILES	inhibition
c1ccc(-n2nnnc2Cc2nnnn2-c2ccccc2)cc1	-7.53% (inactive)
c1ccc(-c2nnnn2-c2ccccc2)cc1	12.4% (inactive)
Cc1ccc(-n2nnnc2C(Cl)c2nnnn2-c2ccc(C)cc2)cc1	7.23% (inactive)
Cc1ccc(-c2nnnn2-c2ccc(C)cc2)cc1	-0.57% (inactive)
COc1cc(OC)cc(C(=O)N[C@H](C(=O)Nc2cccc(S(=O)(=O)N3CCCC3)c2)C(C)C)c1	11.5% (inactive)
O=C(Nc1cccc(-c2cn3c(n2)SCC3)c1)c1ccc(Br)o1	7.7% (inactive)
COc1ccccc1OCCC(=O)NCc1ccc2c(c1)OCO2	8.06% (inactive)
Cc1[nH]c2ccccc2c1C(=O)COC(=O)c1cccc(S(=O)(=O)N2CCCCC2)c1	7.32% (inactive)
CC(=O)Nc1ccc(N/C=C2/CCCC2=O)cc1	16.2% (inactive)
Cc1ccc(N/C=C2\CCCCC2=O)c(C)c1	8.76% (inactive)
Cc1ccccc1NC(=S)NCc1ccccc1	7.25% (inactive)
CCOC(=O)c1cccc(Nc2nc(-c3cccnc3)nc3ccccc23)c1	6.16% (inactive)
COc1ccc(CNC(=O)CSc2nnc(C)c(=O)[nH]2)cc1	8.06% (inactive)
O=C1CC(Nc2ccc(N3CCOCC3)cc2)C(=O)N1c1ccccc1 (centres undefined)	21.4% (inactive)
O=C1CC(Nc2ccccc2)C(=O)N1c1ccc(N2CCOCC2)cc1 (centres undefined)	6.8% (inactive)
S=c1[nH]nc(C2CCCCC2)n1/N=C/c1ccc(Br)cc1	0.57% (inactive)
CCOc1cc(CNCCO)cc(Br)c1OCc1cccs1	10.3% (inactive)
CCN(CC)S(=O)(=O)c1ccc(NC(=O)c2cnccn2)cc1	19.6% (inactive)
CCN(C(=O)CN1CCN(c2ccccc2)CC1)c1c(N)n(Cc2ccccc2)c(=O)[nH]c1=O	14.1% (inactive)
CCN(C(=O)CN1CCN(c2ccc(OC)cc2)CC1)c1c(N)n(Cc2ccccc2)c(=O)[nH]c1=O	21.5% (inactive)
Cc1ccc(C(=O)N/C(=C\c2ccc3c(c2)OCO3)C(=O)Nc2ccc(C(=O)O)cc2)cc1	1.87% (inactive)
COCCN(C(=O)COC(=O)c1cc2c(s1)CCCC2)c1c(N)n(Cc2ccccc2)c(=O)[nH]c1=O	4.52% (inactive)
CCC1CCc2sc(C(=O)OCC(=O)N(CCOC)c3c(N)n(Cc4ccccc4)c(=O)[nH]c3=O)cc2C1 (centres undefined)	16.3% (inactive)
CCN1/C(=C2/SC(=S)N(NC(C)=O)C2=O)Sc2ccccc21	0.32% (inactive)

SMILES	inhibition
Cc1ccc(-n2cc(CNCC3CC(=O)N(C4CC4)C3)c(-c3cccc(C)c3)n2)cc1 (centres undefined)	4.43% (inactive)
CCOc1ccc(N=Cc2ccc3ccccc3c2)cc1	21.9% (inactive)
O/N=C/c1ccc2ccccc2c1	70.8% (inactive)
COc1ccc(S(=O)(=O)N(C)c2ccc(OC(=O)C(C)Oc3ccc(F)cc3)cc2)cc1 (centres undefined)	13% (inactive)
N/C(=N\N=C\c1ccc2c(c1)OCO2)c1nonc1N	7.74% (inactive)
Cc1cc(=O)oc2c(CN(CC(C)C)CC(C)C)c(O)ccc12	15.8% (inactive)
Cc1cc(=O)oc2c(CN3CCCC3)c(O)ccc12	4.61% (inactive)
COc1ccc(CCN2C(=NC(=O)CC(C)C)SC3CS(=O)(=O)CC32)cc1 (centres undefined)	0.43% (inactive)
COc1cccc(/C=N/NC(=O)c2cccs2)c1	-1.95% (inactive)
COc1cc(/C=N/NC(=O)c2cccc([N+](=O)[O-])c2)cc(OC)c1O	20.1% (inactive)
COc1ccc(/C=N/NC(=S)Nc2cccc(C(=O)O)c2)cc1OC	19.3% (inactive)
CCCOc1ccc(/C=N/NC(=O)c2nnn(-c3nonc3N)c2-c2cccs2)cc1OC	10.3% (inactive)
COc1ccc(/C=N/NC(=O)c2nnn(-c3nonc3N)c2-c2cccs2)cc1OC	7.55% (inactive)
COc1cc(/C=N/NC(=O)c2cccs2)ccc1OCc1ccccc1	-0.01% (inactive)
O=C(CNC(=O)c1cccc(F)c1)N/N=C/c1cccc([N+](=O)[O-])c1	16.8% (inactive)
COc1cc(/C=N/NC(=S)Nc2cccc(C(=O)O)c2)cc(OC)c1OC	5.01% (inactive)
COc1cc(OC)c(C(=O)NCC2CCCO2)cc1OC (centres undefined)	-5.36% (inactive)
CS(=O)(=O)N1CCCC(C(=O)Nc2ccccc2F)C1 (centres undefined)	1.68% (inactive)
O=C(O)c1cccc(NC(=O)c2ccccc2NC(=O)c2ccccc2F)c1	9% (inactive)
Cc1ccc(NC(=O)CN(C)CC(=O)Nc2ccccc2C#N)cc1	8.84% (inactive)
CC(Oc1ccc(Br)cc1)C(=O)O/N=C(\N)c1ccncc1 (centres undefined)	2.31% (inactive)
COc1cccc(C(=O)C2CCCN(Cc3cn(C)nc3-c3ccccc3)C2)c1 (centres undefined)	-3.2% (inactive)
